This is part of a sample that, as a whole, favours compounds with a hit. Of some 83,000 tested, about 20% had one in any assay.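 Note: values are percent growth. 100 is the growth of untreated cells, values between 100 and 0 indicate rising inhibition; between -100 and 0 indicates cell death.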 Active and inactive are the calls of the source. The calls were made as follows: active = growth percent below 10; inactive = the rest.
What was measured:
Experiment in all cases: NCI-60 one-dose screen, 48 h (100 = growth as untreated, 0 = no growth, -100 = all killed)
Conditions in all cases: 10 µM unless noted
NCI-H23 lung = tested on: NCI-H23 lung
NCI-H226 lung = tested on: NCI-H226 lung
NCI-H322M lung = tested on: NCI-H322M lung
HOP-62 NSCLC = tested on: HOP-62 NSCLC
NCI-H460 lung = tested on: NCI-H460 lung
HOP-92 NSCLC = tested on: HOP-92 NSCLC
NCI-H522 lung = tested on: NCI-H522 lung
A549/ATCC NSCLC = tested on: A549/ATCC NSCLC
786-0 renal = tested on: 786-0 renal
COLO 205 colon = tested on: COLO 205 colon

Measured: growth

NC(=NCCCOc1ccc(F)cc1)Nc1ccc(Cl)cc1
inactive: NCI-H23 lung 46% | NCI-H226 lung 65.7% | NCI-H322M lung 60.1% | HOP-62 NSCLC 46.6% | NCI-H460 lung 84.2% | HOP-92 NSCLC 60.7% | NCI-H522 lung 76.5% | A549/ATCC NSCLC 53% | 786-0 renal 71.4%

O=C(Nc1cccc(C(=O)N2CCc3ccc(Cl)cc32)c1)c1ccco1
inactive: NCI-H23 lung 62.4% | NCI-H226 lung 60.2% | NCI-H322M lung 65.2% | HOP-62 NSCLC 42.4% | NCI-H460 lung 15.8% | HOP-92 NSCLC 74.1% | NCI-H522 lung 17.8% | A549/ATCC NSCLC 38.3% | 786-0 renal 40.5%

CCCCCCOc1ccc(/C=N/Nc2cc(C)nc3ccc(Cl)cc23)cc1
active: HOP-62 NSCLC -51.6% | NCI-H460 lung -80% | NCI-H522 lung -42.9% | A549/ATCC NSCLC -43.1% | 786-0 renal -82.2%
inactive: NCI-H23 lung 68.3% | NCI-H226 lung 87.8% | NCI-H322M lung 14.6% | HOP-92 NSCLC 69.5%

COc1cc(-c2n/c(=C\c3c(O)[nH]c4ccc(Cl)cc34)cc3c2=Nc2ccccc2-3)ccc1F
active: HOP-62 NSCLC 3.23% | NCI-H460 lung 0.147% | HOP-92 NSCLC -26.3% | NCI-H522 lung 3.18% | A549/ATCC NSCLC -52.2% | 786-0 renal -56.8%
inactive: NCI-H23 lung 17.2% | NCI-H226 lung 60.5% | NCI-H322M lung 66.5%

O=c1c2c(c(=O)n1O)c1c3ccc[nH]c3nc1c1nc3[nH]cccc3c12
inactive: NCI-H23 lung 86.7% | NCI-H226 lung 87.1% | NCI-H322M lung 91% | HOP-62 NSCLC 83% | NCI-H460 lung 93.1% | HOP-92 NSCLC 80.1% | NCI-H522 lung 55% | A549/ATCC NSCLC 79.4% | 786-0 renal 87.5%

COc1cc(-c2csc(NC(=O)c3cc(F)cc(C(F)(F)F)c3)n2)cc(OC)c1OC
inactive: NCI-H23 lung 49.8% | NCI-H226 lung 27.7% | NCI-H322M lung 68% | HOP-62 NSCLC 39.3% | NCI-H460 lung 19.5% | HOP-92 NSCLC 51.2% | A549/ATCC NSCLC 64.4% | 786-0 renal 29.4%
active: NCI-H522 lung -10.8%

O=C1CC(=O)OC(c2ccc([N+](=O)[O-])cc2)O1
active: NCI-H522 lung -65.5% | 786-0 renal -73.8%
inactive: NCI-H23 lung 43.6% | NCI-H226 lung 34.8% | NCI-H322M lung 51.7% | HOP-62 NSCLC 26.5% | NCI-H460 lung 35.6% | HOP-92 NSCLC 36.9% | A549/ATCC NSCLC 33.6%

C[C@H]1[C@H]2[C@H]3CC[C@@H]4[C@@]5(C)CC[C@H](O)C(C)(C)[C@@H]5CC[C@@]4(C)[C@]3(C)CC[C@]23CO[C@]1(C)[C@@H](C(=O)/C=C\c1ccco1)C3
inactive: NCI-H23 lung 98.5% | NCI-H226 lung 99.7% | NCI-H322M lung 88.3% | HOP-62 NSCLC 104% | NCI-H460 lung 109% | HOP-92 NSCLC 65.4% | NCI-H522 lung 87.8% | A549/ATCC NSCLC 104% | 786-0 renal 104%

Cc1cc2nc3c4cc([N+](=O)[O-])ccc4n(CCN(C)C)c3nc2cc1C
active: NCI-H23 lung -26.8% | NCI-H226 lung -25.3% | NCI-H322M lung -15.1% | HOP-62 NSCLC 5.3% | NCI-H460 lung 1.25% | HOP-92 NSCLC -10.7% | NCI-H522 lung -17% | A549/ATCC NSCLC -45.8% | 786-0 renal 5.9%

CCNc1nc2ccc(Nc3ccnc4cc(Cl)ccc34)cc2[nH]1
inactive: NCI-H23 lung 89.6% | NCI-H226 lung 94.8% | NCI-H322M lung 97.5% | HOP-62 NSCLC 94.7% | NCI-H460 lung 85.9% | HOP-92 NSCLC 61% | NCI-H522 lung 98.3% | A549/ATCC NSCLC 90.8% | 786-0 renal 72.2% | COLO 205 colon 61.2%

CNC(=O)c1cc(Cn2nc(C)c(NC(=O)Nc3ccc(Cl)c(C(F)(F)F)c3)c2C)ccn1
inactive: NCI-H23 lung 97.8% | NCI-H226 lung 96.6% | NCI-H322M lung 94.5% | HOP-62 NSCLC 93.4% | NCI-H460 lung 100% | HOP-92 NSCLC 106% | NCI-H522 lung 71.5% | A549/ATCC NSCLC 70% | 786-0 renal 100% | COLO 205 colon 99.9%

O=C(NNc1nc2c(F)cccc2n2cccc12)c1cnccn1
active: NCI-H522 lung 2.24% | COLO 205 colon -4%
inactive: NCI-H23 lung 24.8% | NCI-H226 lung 31.7% | NCI-H322M lung 25.5% | HOP-62 NSCLC 30.2% | NCI-H460 lung 11.6% | HOP-92 NSCLC 67.4% | A549/ATCC NSCLC 15.7% | 786-0 renal 27.4%

COc1cc(/C=C\c2cc(OC)c(OC)c(OC)c2)cc(NC(=O)/C=C/c2cc(OC)c(OC)c(OC)c2)c1OC
inactive: NCI-H23 lung 27.8% | NCI-H226 lung 66.6% | NCI-H322M lung 66.8% | HOP-62 NSCLC 63.7% | NCI-H460 lung 55.7% | HOP-92 NSCLC 45% | NCI-H522 lung 23.3% | A549/ATCC NSCLC 60.8% | 786-0 renal 51.6% | COLO 205 colon 38.2%

Nc1c(C(=O)Nc2ccnc3ccccc23)sc2nc3c(cc12)CN(Cc1ccccc1)CC3
inactive: NCI-H23 lung 70.3% | NCI-H226 lung 53.1% | NCI-H322M lung 90.3% | HOP-62 NSCLC 111% | NCI-H460 lung 87.4% | HOP-92 NSCLC 66.7% | NCI-H522 lung 70.1% | A549/ATCC NSCLC 85.1% | 786-0 renal 66.3% | COLO 205 colon 97.3%

COc1ccccc1/C=C1\Oc2cc(OCCN3CCCC3)ccc2C1=O
inactive: NCI-H23 lung 82.8% | NCI-H226 lung 85.3% | NCI-H322M lung 99.8% | HOP-62 NSCLC 96.4% | NCI-H460 lung 84.6% | HOP-92 NSCLC 59.5% | NCI-H522 lung 89.8% | A549/ATCC NSCLC 95.3% | 786-0 renal 82.5% | COLO 205 colon 95.4%

COc1ccc(-c2[nH][nH]c(=O)c2-c2nc3ccccc3s2)cc1
inactive: NCI-H23 lung 105% | NCI-H226 lung 98% | NCI-H322M lung 100% | HOP-62 NSCLC 104% | NCI-H460 lung 105% | HOP-92 NSCLC 108% | NCI-H522 lung 96.3% | A549/ATCC NSCLC 107% | 786-0 renal 100% | COLO 205 colon 112%

C[C@H]1[C@H](C)CC[C@]2(C(=O)NCC#CCN3CCN(C)CC3)CC[C@]3(C)C(=CC[C@@H]4[C@@]5(C)Cc6c([nH]c7ccccc67)C(C)(C)[C@@H]5CC[C@]43C)[C@H]12
active: NCI-H460 lung 3.53%
inactive: NCI-H23 lung 100% | NCI-H226 lung 100% | NCI-H322M lung 92.8% | HOP-62 NSCLC 93.1% | HOP-92 NSCLC 63.8% | NCI-H522 lung 82.6% | A549/ATCC NSCLC 69.7% | 786-0 renal 66.9% | COLO 205 colon 53.1%

COc1ccc(/C=C2\Oc3cc(OCCCN4CCCCC4)ccc3C2=O)cc1OC
inactive: NCI-H23 lung 92.1% | NCI-H226 lung 90% | NCI-H322M lung 92.1% | HOP-62 NSCLC 85.7% | NCI-H460 lung 89% | HOP-92 NSCLC 65.9% | NCI-H522 lung 99.1% | A549/ATCC NSCLC 93.6% | 786-0 renal 88.7% | COLO 205 colon 98.3%

COc1cc2nc(-c3ccc(C(F)(F)F)cc3)cc(OCCN3CCCCC3)c2cc1OC
inactive: NCI-H23 lung 84.7% | NCI-H226 lung 73.2% | NCI-H322M lung 73.1% | HOP-62 NSCLC 69.7% | NCI-H460 lung 46.3% | HOP-92 NSCLC 68.2% | NCI-H522 lung 91.2% | A549/ATCC NSCLC 81% | 786-0 renal 78.7% | COLO 205 colon 27.4%

N#CC(C#N)=Cc1cc2ccccc2nc1Oc1ccc(C(F)(F)F)cc1
inactive: NCI-H23 lung 81.8% | NCI-H226 lung 77.1% | NCI-H322M lung 99.2% | HOP-62 NSCLC 93.7% | NCI-H460 lung 97.4% | HOP-92 NSCLC 48.7% | NCI-H522 lung 91.8% | A549/ATCC NSCLC 99.5% | 786-0 renal 98.8% | COLO 205 colon 101%

O=C(Nc1ccc(-c2ccc3c(c2)NC(=O)/C3=C\c2ccc[nH]2)cc1)NC1CC1
inactive: NCI-H23 lung 55.1% | NCI-H226 lung 101% | NCI-H322M lung 80.2% | HOP-62 NSCLC 113% | NCI-H460 lung 59.8% | HOP-92 NSCLC 125% | NCI-H522 lung 89.6% | A549/ATCC NSCLC 102% | 786-0 renal 110% | COLO 205 colon 115%

C=C1C(=O)O[C@H]2[C@H]1CC/C(COC(=O)NCc1c[nH]c3ccc(Cl)cc13)=C\CC[C@@]1(C)O[C@@H]21
inactive: NCI-H23 lung 34.8% | NCI-H322M lung 76.2% | HOP-62 NSCLC 60.5% | NCI-H460 lung 18% | A549/ATCC NSCLC 55.8%
active: NCI-H226 lung 6.61% | HOP-92 NSCLC -35.7% | NCI-H522 lung -90.4% | 786-0 renal -61.8% | COLO 205 colon -59.3%

OC(c1cccc(C(F)(F)F)c1)c1cnccc1NC1CCCCC1 (stereo unspecified)
active: COLO 205 colon -39.9%
inactive: NCI-H23 lung 60.9% | NCI-H226 lung 82.9% | NCI-H322M lung 90.2% | HOP-62 NSCLC 87.4% | NCI-H460 lung 82.8% | HOP-92 NSCLC 45.4% | NCI-H522 lung 82.4% | A549/ATCC NSCLC 75.8% | 786-0 renal 73.7%

Cc1c(C)c([N+](=O)[O-])c(C)c([N+](=O)[O-])c1C
inactive: NCI-H23 lung 116% | NCI-H226 lung 108% | NCI-H322M lung 115% | HOP-62 NSCLC 121% | NCI-H460 lung 112% | HOP-92 NSCLC 79.2% | NCI-H522 lung 77.2% | A549/ATCC NSCLC 98.2% | 786-0 renal 95.4% | COLO 205 colon 122%

Cc1cc(C)c(S(=O)(=O)Oc2ccccc2[N+](=O)[O-])c(C)c1
active: NCI-H460 lung 8.64% | NCI-H522 lung -12.5%
inactive: NCI-H23 lung 32.9% | NCI-H226 lung 60% | NCI-H322M lung 52.6% | HOP-62 NSCLC 39.8% | HOP-92 NSCLC 38.1% | A549/ATCC NSCLC 31.2% | 786-0 renal 33% | COLO 205 colon 22.9%

O=C(N/N=C/c1cc2ccccc2n2nnnc12)Nc1ccccc1
inactive: NCI-H23 lung 100% | NCI-H226 lung 103% | NCI-H322M lung 105% | HOP-62 NSCLC 100% | NCI-H460 lung 105% | HOP-92 NSCLC 105% | NCI-H522 lung 93.6% | A549/ATCC NSCLC 97.7% | 786-0 renal 91.5% | COLO 205 colon 108%

CNCCOc1nc2c3cnccc3cc(-c3cc(OC)c(OC)c(OC)c3)c2c2ccncc12
active: NCI-H23 lung -49.1% | NCI-H226 lung -42.5% | NCI-H322M lung -4.74% | HOP-62 NSCLC -39% | NCI-H460 lung -46.8% | HOP-92 NSCLC -20.8% | NCI-H522 lung -62.7% | A549/ATCC NSCLC -8.59% | 786-0 renal -96.7% | COLO 205 colon -61.2%

From PubChem BioAssay (NCI)
